This is a sample that favours compounds with a hit; in the whole collection about 3.5% have one here.
TEAD-YAP inh – TEAD-YAP interaction inhibition | HEK-TIYL cells, TEAD-Gal4/YAP UAS-luciferase luminescence | inhibition, % at 9.12 µM | 640,000 tested, 1.4% active | AID 1259422; in the data active = inhibition above about 32%;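 note: 0% = median of test compound wells and 100% = reference inhibitor wells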
MITF inh – inhibitors of human MITF. AlphaScreen MITF homodimerization, bead proximity signal. inhibition, % at 2.6 µM. 650,000 tested, 0.91% active. AID 1259374; in the data active = inhibition above about 50%;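 note: 0% = vehicle wells with protein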
FBW7 activator – human FBW7 E3 ligase activation, primary screen. Q969H0. AlphaScreen FBW7–phospho-cyclin E peptide binding, activator screen. normalized activity (activation), % at 26.1 µM. 650,000 tested, 0.13% active; in the data active = normalized activity above about 1.9%;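 note: purified mutant Fbw7 with reduced substrate affinity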
GPR151 ag – activators of human GPR151. activation, % at 11.2 µM. 650,000 tested, 1% active. PathHunter beta-arrestin GPR151 cells, luminescence. AID 1508602. Q8TDV0; in the data active = activation above about 4.9%;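 note: 0% = median of compound wells and 100% = cells with positive control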
GPR151 conf act – confirmation of human GPR151 activators; shares compounds with GPR151 ag; GPR151 PathHunter beta-arrestin cells, luminescence, 90 min; % of EA-reagent control over plate median; activation, % at 11.2 µM; 6,700 tested, under 10 active;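 active = mean percent activation across replicates above the confirmation screen cutoff of 4.91%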
GPR119 ag – GPR119 activation, counter-screen for GPR151 activators; shares compounds with GPR151 ag; GPR119 PathHunter beta-arrestin cells, luminescence, 90 min; 0 = compound-well median, 100 = enzyme-acceptor control; activation, % at 11.2 µM; 6,700 tested, 0.3% active; AID 1508611;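 active = mean percent activation in the counterscreen above 29.09%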;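 note: counterscreen on off-target GPR119 to flag nonselective hits from the GPR151 activator screen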
Target sequence (Q8TDV5 whole entry, looked up): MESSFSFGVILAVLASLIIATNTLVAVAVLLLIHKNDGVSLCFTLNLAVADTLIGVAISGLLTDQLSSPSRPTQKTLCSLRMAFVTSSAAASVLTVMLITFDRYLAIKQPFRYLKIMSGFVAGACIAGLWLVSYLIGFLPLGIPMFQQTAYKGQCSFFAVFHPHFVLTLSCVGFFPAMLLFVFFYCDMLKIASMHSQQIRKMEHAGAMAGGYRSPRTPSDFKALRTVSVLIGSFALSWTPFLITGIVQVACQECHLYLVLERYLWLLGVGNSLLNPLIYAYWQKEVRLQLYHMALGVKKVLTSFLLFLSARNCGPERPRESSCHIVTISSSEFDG
Numbers without * were called inactive; / = no result given; ! = a repeat was not active.

SMILES	TEAD-YAP inh	MITF inh	FBW7 activator	GPR151 ag	GPR151 conf act	GPR119 ag
O=S(=O)(c1cccc2cnccc12)N1CCCNCC1	14	0	0	9.3*!	1	-2
Cc1cc(C)nc(NS(=O)(=O)c2ccc(NC(=O)Cc3ccc(F)cc3)cc2)n1	-2	5	0	0	/	/
CCOc1ccc(NC(=O)COc2cccc3ccc(N4CCCC4)nc23)cc1	-9	-5	0	-1	/	/
Nc1cccc(Oc2ccc3c(c2)C(=O)N(c2cccc(N)c2)C3=O)c1	-2	-1	0	3	/	/
Cc1cc(NCc2ccccc2)nc(NCCN2CCOCC2)n1	-4	-1	0	6.0*	1	-10
CC1CCCC(NS(=O)(=O)c2cc3c(cc2Cl)NC(=O)CO3)C1C (stereo not drawn)	4	14	0	7.8*	0	6
COc1ccc(S(=O)(=O)N(CC(=O)O)c2ccc(Cl)cc2)cc1	3	7	0	5.6*	-1	-15
N#Cc1c(NC(=O)CCOc2ccccc2)sc2c1CCCC2	-4	15	0	5	/	/
COc1ccc(-c2nc(Nc3ccc(NC(C)=O)cc3)c3ncn(C4CCCCC4)c3n2)cc1	-11	15	0	0	/	/
Brc1ccc(C2=Nn3c(nnc3-c3ccccc3)SC2)cc1	-6	10	0	0	/	/
CN1C(=O)C(O)(CC(=O)c2ccc3ccccc3c2)c2ccccc21 (stereo not drawn)	-2	5	0	0	/	/
COc1ccc(C(=O)N2CCC(N3CCC(C)CC3)CC2)cc1	7	28	0	6.5*	1	-1
CC1(C)Cc2nc3sc4c(SCC(=O)N5CCOCC5)ncnc4c3cc2CO1	-5	-17	0	5.9*	0	-9
Cc1cccn2c(CN3CCCCC3CCn3cccn3)c(C(=O)N3CCOCC3)nc12 (stereo not drawn)	1	-13	0	7.8*	0	4
CN(C)c1nc2cc(F)ccc2cc1CN(Cc1ccco1)C(=O)c1cn2ccccc2n1	2	0	0	15*	0	7
CN(C)CCNC(=O)C(=O)NCC1OCCN1S(=O)(=O)c1cccs1 (stereo not drawn)	6	-16	1	6.3*	0	4
CCOC(=O)CSc1nnc2c3c4c(sc3nc(C)n12)CC(C)CC4 (stereo not drawn)	5	3	0	2	/	/
O=C(N=NC(=O)c1ccc2c(O)n(Cc3ccccc3)c(O)c2c1)c1ccncc1	6	4	0	-1	/	/
CCOc1ccc(C(=O)N2CCCC(c3ncncc3-c3ccncc3)C2)o1 (stereo not drawn)	3	10	0	3	/	/
CC(C)OC(=O)c1ccc(S(=O)(=O)c2ccccc2)cc1S(N)(=O)=O	-3	10	0	0	/	/
CC(=O)Nc1ccc(Nc2ccnc(N3CCc4ccccc4C3)n2)cc1	28	7	0	5.1*	2	28
COc1ccc(OC)c(NC(=O)CSc2nc3n[nH]c(C)c3c(=N)n2-c2cc(Cl)ccc2C)c1	0	7	0	12*	0	0
CC1CCN(S(=O)(=O)c2coc(C(N)=O)c2)CC1	-14	-9	0	10*	0	11
Nc1nc2ncc(CNc3ccc(C(=O)N[C@@H](CCC(=O)O)C(=O)O)cc3)nc2c(=O)[nH]1	/	9	0	5.6*	0	-2

Screening results (PubChem)
